Test results taken from PMC11062922 (Nature Chemical Biology, 2023).
Like-named read-outs stand apart in the source and are kept apart here.

Key:
Parameters in all cases: species or system human, MV4-11 + K-562 + COLO205 + SK-N-BE2 + OVCAR-8
MAP2K1 = conditions: read-out: apparent Kd, n = 1
MAP2K2 = conditions: read-out: apparent Kd, n = 1
NEK9 = conditions: read-out: apparent Kd, n = 1
ACVR1 = conditions: read-out: apparent Kd; compound concentrations: 100 nM and 1000 nM (sheet 'Samples'), CATDS: 3.5400947915422802E-2; n = 1
EPHB1 = conditions: read-out: apparent Kd; compound concentrations:100 nM and 1000 nM (sheet 'Samples'); n = 1
MTOR = conditions: read-out: apparent Kd, n = 1
MAP4K2 = conditions: read-out: apparent Kd; compound concentrations:100 nM and 1000 nM (sheet 'Samples'); n = 1
PRKAA2 = conditions: read-out: apparent Kd, n = 1
CSK = conditions: read-out: apparent Kd; compound concentrations:100 nM and 1000 nM (sheet 'Samples'); n = 1
EPHA1 = conditions: read-out: apparent Kd, n = 1
LCK = conditions: read-out: apparent Kd, n = 1
STK26 = conditions: read-out: apparent Kd, compound concentrations: 100 nM and 1000 nM (sheet 'Samples'), n = 1
BTK = conditions: read-out: apparent Kd, compound concentrations: 100 nM and 1000 nM (sheet 'Samples'), n = 1
IRAK4 = conditions: read-out: apparent Kd; compound concentrations:100 nM and 1000 nM (sheet 'Samples'); n = 1
PRKCB = conditions: read-out: apparent Kd, n = 1
CDK10 = conditions: read-out: apparent Kd; compound concentrations:100 nM and 1000 nM (sheet 'Samples'); n = 1
MAP4K3 = conditions: read-out: apparent Kd; compound concentrations: 100 nM and 1000 nM (sheet 'Samples'), CATDS: 1.6349767602700901E-2; n = 1
PIK3C2A = conditions: read-out: apparent Kd, n = 1
AXL = conditions: read-out: apparent Kd; compound concentrations: 100 nM and 1000 nM (sheet 'Samples'), CATDS: 9.0934128648907098E-2; n = 1
[1] = compound concentrations:100 nM and 1000 nM (sheet 'Samples')

Compound: c1cnn2ncc(-c3ccnc(Nc4ccc5c(c4)OCCO5)n3)c2c1 [GW806290X]
- potency estimated from few doses (MAP2K1; compound concentrations: 100 nM and 1000 nM (sheet 'Samples'), CATDS: 2.0774102889224599E-2): 1.73 µM
- potency estimated from few doses (MAP2K2; compound concentrations: 100 nM and 1000 nM (sheet 'Samples'), CATDS: 2.1479851181110499E-2): 1.53 µM
- potency estimated from few doses (NEK9; compound concentrations: 100 nM and 1000 nM (sheet 'Samples'), CATDS: 2.42273764121115E-2): 1.03 µM

Compound: CC(C)Oc1ccc2c(-c3ccnc(Nc4ccc(N5CCN(C)CC5)cc4)n3)cnn2n1 [GW696155X]
- potency estimated from few doses (NEK9; [1]): 0.026 µM

Compound: NCC(NC(=O)c1cc(-c2cn[nH]c2)c(-c2ccnc3[nH]ccc23)s1)c1ccccc1.NCC(NC(=O)c1cc(-c2cn[nH]c2)c(-c2ccnc3[nH]ccc23)s1)c1ccccc1.O=C(O)C(F)(F)F.O=C(O)C(F)(F)F (stereo not drawn) [GSK1325775A]
- potency estimated from few doses (ACVR1): 1.18 µM

Compound: CNc1cc(-c2ccc3c(N)n[nH]c3c2)nc(N)n1 [GSK2224810A]
- potency estimated from few doses (EPHB1): 1.18 µM
- potency estimated from few doses (MTOR; [1]): 0.475 µM

Compound: O=C(O)C(F)(F)F.O=c1[nH]ccc2nc(N[C@@H]3CCNC3)nc(Nc3cc(Cl)cc(Cl)c3)c12 [GSK2188764A]
- potency estimated from few doses (MAP4K2): 0.0701 µM
- potency estimated from few doses (PRKAA2; [1]): 0.106 µM

Compound: CS(=O)(=O)CCn1c(=O)c(Oc2ccc(F)cc2F)cc2cnc(NC3CCOCC3)nc21 [RO5027956-000]
- potency estimated from few doses (CSK): 1.54 µM
- potency estimated from few doses (EPHA1; [1]): 0.724 µM
- potency estimated from few doses (EPHB1): 0.892 µM
- potency estimated from few doses (LCK; [1]): 1.16 µM

Compound: CN(C)c1ccc2c(c1)/C(=C/Nc1ccc(S(N)(=O)=O)cc1)C(=O)N2 [GW416469X]
- potency estimated from few doses (STK26; CATDS: 7.4408225949633894E-2): 1.55 µM

Compound: Cl.Cn1c(=O)c(Cc2ccccc2F)cc2cnc(NC3CCOCC3)nc21 [RO3305377-001]
- potency estimated from few doses (BTK; CATDS: 1.9599592223560901E-2): 1.18 µM

Compound: O=C(Nc1n[nH]c2nc(-c3ccccc3O)ccc12)C1CC1 [SB-711880]
- potency estimated from few doses (IRAK4): 0.958 µM
- potency estimated from few doses (MAP4K2): 1.46 µM

Compound: CCn1c(-c2nonc2N)nc2cncc(C(=O)N3CC[C@H](N)C3)c21.Cl [SB-772077-B]
- potency estimated from few doses (PRKCB; [1]): 0.752 µM

Compound: Cc1cc(NC(=O)c2cccc(NC(=O)/C=C/CN(C)C)c2)ccc1Nc1nccc(-c2cccnc2)n1 [JNK-IN-7]
- potency estimated from few doses (CDK10): 0.844 µM
- potency estimated from few doses (NEK9; [1]): 1.38 µM

Compound: NS(=O)(=O)c1cccc(-c2ccc3c(NC(=O)C4CC4)n[nH]c3c2)c1 [SB-741905]
- potency estimated from few doses (MTOR; compound concentrations: 100 nM and 1000 nM (sheet 'Samples'), CATDS: 0.166958544620607): 0.626 µM

Compound: Cc1occc1-c1nc(N)c(OC[C@@H](N)Cc2c[nH]c3ccccc23)cc1-c1cc2c(C)n[nH]c2cn1 [GSK1660450B]
- potency estimated from few doses (PRKCB; [1]): 0.126 µM

Compound: NS(=O)(=O)c1ccc(NC=C2C(=O)Nc3ccc4ncsc4c32)cc1 [GW589933X]
- potency estimated from few doses (MAP4K3): 2.07 µM
- potency estimated from few doses (STK26; CATDS: 5.6823828903644298E-2): 0.0943 µM

Compound: Nc1nc(-c2ccc3c(N)n[nH]c3c2)cc(N2CCCC(NC(=O)c3ccccc3)C2)n1 (stereo not drawn) [GSK2286775B]
- potency estimated from few doses (MAP2K1; [1]): 1.83 µM
- potency estimated from few doses (MAP2K2; [1]): 1.56 µM
- potency estimated from few doses (PIK3C2A; [1]): 1.91 µM

Compound: CCn1c(-c2nonc2N)nc2cncc(Br)c21 [SB-738004]
- potency estimated from few doses (PRKCB; [1]): 1.35 µM

Compound: NS(=O)(=O)c1ccc(N/N=C2\C(=O)Nc3ccc4ncccc4c32)cc1 [GW305178X]
- potency estimated from few doses (STK26; CATDS: 3.9228488204277198E-2): 2.19 µM

Compound: COc1cc2ncn(-c3cc(OCc4ccccc4S(C)(=O)=O)c(C#N)s3)c2cc1OC [GSK319347A]
- potency estimated from few doses (AXL): 1.24 µM

Compound: CN[C@H](C#Cc1c(F)ccc2c1/C(=C/c1[nH]ccc1OC)C(=O)N2)CO.Cl [RO0283049-001]
- potency estimated from few doses (PRKAA2; compound concentrations: 100 nM and 1000 nM (sheet 'Samples'), CATDS: 2.2132106558792702E-2): 1.24 µM

Compound: Cn1cc(C2=C(c3ccc(OC[C@@H](O)CO)cc3)C(=O)NC2=O)c2ccccc21 [RO3208546-000]
- potency estimated from few doses (MTOR; compound concentrations: 100 nM and 1000 nM (sheet 'Samples'), CATDS: 4.7243035246753197E-2): 0.73 µM

Compound: NS(=O)(=O)c1ccc(N/C=C2\C(=O)Nc3ccc4ncsc4c32)cc1 [GW297361X]
- potency estimated from few doses (STK26; CATDS: 3.6702057868443203E-2): 1.05 µM

Compound: CCC(CC)(CC)n1cnc2c(N)ncnc21 [SKF-97620]
- potency estimated from few doses (EPHA1; compound concentrations: 100 nM and 1000 nM (sheet 'Samples'), CATDS: 3.2414414086750797E-2): 0.828 µM
- potency estimated from few doses (MTOR; compound concentrations: 100 nM and 1000 nM (sheet 'Samples'), CATDS: 6.0851943016667201E-2): 0.22 µM
- potency estimated from few doses (PIK3C2A; compound concentrations: 100 nM and 1000 nM (sheet 'Samples'), CATDS: 2.66380598887557E-2): 1.43 µM

Compound: CNCC1CCn2c(c(C3=C(c4cn(C)c5ccccc45)C(=O)NC3=O)c3ccccc32)C1 (stereo not drawn) [RO0318676-000]
- potency estimated from few doses (PRKCB; compound concentrations: 100 nM and 1000 nM (sheet 'Samples'), CATDS: 0.17130797334845299): 0.0289 µM

Compound: COc1cc[nH]c1/C=C1\C(=O)Nc2ccc(F)c(C#C[C@@H](O)[C@@H](N)[C@@H](C)O)c21 [RO0283120-000]
- potency estimated from few doses (MAP4K2): 1.07 µM

Compound: Cl.Cl.Cl.c1ccc(Oc2ccc(Nc3ccnc4cc(-c5ccc(CN6CCNCC6)o5)ccc34)cc2)nc1.c1ccc(Oc2ccc(Nc3ccnc4cc(-c5ccc(CN6CCNCC6)o5)ccc34)cc2)nc1 [GW567142A]
- potency estimated from few doses (BTK; CATDS: 2.14657129362281E-2): 0.922 µM
- potency estimated from few doses (EPHA1; compound concentrations: 100 nM and 1000 nM (sheet 'Samples'), CATDS: 3.01720788002969E-2): 0.372 µM
- potency estimated from few doses (LCK; compound concentrations: 100 nM and 1000 nM (sheet 'Samples'), CATDS: 2.9875488877577801E-2): 0.381 µM
- potency estimated from few doses (PIK3C2A; compound concentrations: 100 nM and 1000 nM (sheet 'Samples'), CATDS: 1.69384830257906E-2): 2.08 µM
